Data from PubChem BioAssay (EPA / NIEHS).
Results filed as inconclusive are left out. Active and inactive are the calls of the source. The calls were made as follows, unless noted: active = hit-call score of the fitted dose curve at least 0.9, where 1 is the maximum; inconclusive = response in the unintended direction; inactive = score below 0.9.

How the values were obtained:
[1] = CEETOX_H295R_MTT_cell_viability: Viability Assessment in the CeeTox HT-H295R MTT Assay (AID 2283718; active = hit-call score of the fitted dose curve at least 0.9, where 1 is the maximum; inactive = score below 0.9;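 as to AC50: curve fitted both ways so AC50 may mark viability loss or gain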)
In short: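 H295R cells prestimulated 48 h with 10 uM forskolin, then exposed 48 h to test chemical (0.1% DMSO final). Viability by MTT (0.5 mg/ml, 4 h, 37 C), absorbance 570/650 nm; percent change versus DMSO, bidirectional fit.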

[2] = Tanguay_ZF_120hpf_ActivityScore_legacy: (Legacy) Oregon State University Tanguay Lab 120 Hour Post-fertilization zebrafish Assay Score for Activity (AID 2283742);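 as to AC50: dechorionated Tropical 5D wild-type zebrafish embryos held singly per well; static exposure from 6 hpf until 120 hpf at 28 °C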
In short: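 In this whole-embryo screen, dechorionated zebrafish were exposed from 6 hpf until 120 hpf at 28C under a 0.64% DMSO vehicle. Developmental malformations and death were recorded by brightfield microscopy as binary endpoints.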

[3] = ArunA_CellTiter_hNC: Viability Assessment in the ArunA Biomedical's Oris Neural Crest (hNC) Cell Migration Assay (AID 2283752)
In short: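 After a 72 h chemical exposure, viability of hNC cells is read with CellTiter Aqueous One and fitted as signal loss relative to DMSO. Cells were seeded at 60,000/well on Matrigel and cultured 16 h at 37 C beforehand.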

[4] = ArunA_Migration_hNP: ArunA Biomedical's Oris Neuroprogenitor (hNP) Cell Migration Assay (AID 2283754)
In short: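 Readout is calcein-AM fluorescence (ex494/em517) of cells migrating into the detection zone, relative to DMSO. hNP1 cells (H9-derived) grown on Matrigel behind stoppers 16 h, then stoppers pulled and chemical applied 72 h; cytochalasin D as control.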

[5] = ArunA_Migration_hNC: ArunA Biomedical's Oris Neural Crest (hNC) Cell Migration Assay (AID 2283755)
Procedure: ArunA_Migration_hNC is a cell-based, single-readout assay that uses human H9-derived embryonic neural crest stem cells (hNC). Measurements were taken 72 hours after chemical dosing in a 96-well plate.ArunA_Migration_hNC is an assay component measured from the ArunA_Migration_hNC assay. It is designed to make measurements of cell migration, a form of distribution reporter, as detected with fluorescence intensity signals by HCS Fluorescent Imaging technology. Data from the assay component ArunA_Migration_hNC was analyzed at the endpoint, ArunA_Migration_hNC, in the positive analysis fitting direction relative to DMSO as the negative control and baseline of activity. Using a type of distribution reporter, loss-of-signal activity can be used to understand the cell migration. To generalize the intended target to other relatable targets, this assay endpoint is annotated to the neurodevelopment intended target family, where the subfamily is migration.
To assess the hNP and hNC migration and cell titer endpoints, 60,000 cells per well were plated onto Matrigel in basal growth medium with LIF and bFGF in a 96-well plate format. Plates were incubated for 16 h at 37C followed by a 72 h exposure to chemical in the test medium. For the migration endpoints, cells were seeded and incubated in presence of 'seeding stoppers' to prevent cell migration and growth into the detection zone. At the beginning of chemical exposure, stoppers were removed, and growth medium was replaced with test medium. In the case of the stopper control wells, stoppers remained in place following replacement of growth medium with test medium. Following 72 -h exposure to the test medium, cells were stained at 37C for 30-60 min with calcein-AM. Cell viability in the detection zone was quantitated using a Flexstation3 microplate reader (ex494 nm/em 517 nm). Corresponding cell titer endpoints were assessed for the hNP and hNC cells using the Promega CellTiter Aqueous One Solution Cell Proliferation Assay (Cat no. G3581; CellTiter 96). Finally, to gain insight into the mechanisms by which cells migrate into the detection zone, Ki-67 expression was quantified for 10 additional chemicals in the hNP and hNC systems. Additionally, cytochalasin D was used as a positive control to inhibit cell migration. Supplementing the AB2 Basal Medium: 1. Decontaminate the external surfaces of all supplement vials and the medium bottle with ethanol or isopropanol. 2. Aseptically open each supplement vial and add the amount indicated below to the basal medium with a pipette. To make 100 ml of complete medium: AB2 Neural Medium 96 mL, ANS Supplement 2 mL, bFGF (50 ug/mL) 40 uL, LIF (10 ug/mL) 100 uL, L-Glutamine (200 mM) 1 mL, Penicillin (5,000 U/mL)/ Streptomycin (5,000 ug/mL) 1 mL. 3. Supplemented medium should be stored at 2-8C, protected from light. The complete medium should be given a 2 week expiration date. Dispense the complete medium into aliquots to avoid repeated heating prior to each use.Plate Coating Protocol for hNP1 Neural Progenitor Expansion: To coat dishes perform the following steps: 1. Thaw BD Matrigel at 2-8C overnight. Matrix will gel rapidly at 22C to 35C. Keep Matrigel on ice and use pre-cooled pipettes, plates and tubes when preparing. Gelled Matrigel may be re-liquified if placed at 2-8C on ice for 24 to 48 hours. 2. Handle using aseptic technique in a laminar flow hood. 3. Once BD Matrigel Matrix is thawed, swirl vial to be sure that material is evenly dispersed. 4. Place thawed vial of BD Matrigel Matrix in sterile area, decontaminate the external surfaces with ethanol or isopropanol and air dry. BD Matrigel Matrix may be gently pipetted using a pre-cooled pipette to ensure homogeneity. 5. Dilute Matrigel 1:200 with cooled Dulbecco's Modified Eagle's Medium. Keep on ice. 6. Add 2 mL diluted Matrigel to a 35-mm dish. Swirl to ensure the entire surface of the 35-mm dish is covered with the Matrigel solution. 7. Place dishes at 2-8C for 1-3 hours. 8. Rinse thoroughly with PBS. 9. […]

[6] = ArunA_NOG_NucleusCount: ArunA Biomedical's Neurite Outgrowth (NOG) Assay for Nucleus Count (AID 2283756)
In short: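 Viable neuron count, from Hoechst nuclei passing size and intensity gates, imaged at 20x on differentiated H9-derived human neurons. Exposure lasted 48 h from seeding; activity was scored relative to DMSO.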

[7] = system: Thyroperoxidase (TPO), gene 445522; test: CCTE_Simmons_GUA_TPO: CCTE's Guaiacol Assay for Thyroperoxidase (TPO) Inhibition, Simmons Lab (AID 2283750)
In short: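 Porcine thyroid microsomes (25 ug) in 200mM potassium phosphate, preincubated 30 s at 37C with compound (8 concentrations, 5 nM–87.5 uM) and 35mM guaiacol; 1mM H2O2 starts reaction. Absorbance change at 450nm over first 80 s; loss of signal versus DMSO, three replicates.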

[8] = ArunA_NOG_NeuriteLength: ArunA Biomedical's Neurite Outgrowth (NOG) Assay for Neurite Length (AID 2283757)
In short: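 Total neurite length per neuron, from traced βIII-tubulin-labelled processes longer than 10 um on viable Hoechst-gated cells, was scored as decrease from DMSO. Cells were hESC (H9)-derived neurons given 48 h chemical exposure immediately after seeding.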

[9] = ArunA_NOG_NeuritesPerNeuron: ArunA Biomedical's Neurite Outgrowth (NOG) Assay for Neurites Per Neuron (AID 2283758)
In short: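 Differentiated human H9-derived neurons exposed to chemicals for 48 h from seeding, then stained with Hoechst and βIII-tubulin/DyLight 488. Automated imaging counted neurites (processes >10 um) per valid neuron; loss of signal versus DMSO scored.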

C=CCc1ccc(O)c(OC)c1
outcome [1]: inactive
outcome [2]: inactive

CN1CCN(Cc2cc(-c3ccc4[nH]c(=O)oc4c3)co2)[C@@H](c2ccc(F)cc2)C1
outcome [1]: inactive
outcome [2]: inactive

CC(=O)Oc1ccccc1C(=O)O
outcome [2]: inactive

C[C@]12C=CC(=O)C=C1CC[C@@H]1[C@@H]2C(=O)C[C@@]2(C)[C@H]1CC[C@]2(O)C(=O)CO
AC50 [1]: 0.844 µM (active)
outcome [2]: inactive

Nc1ccc2c(c1)C(=O)c1ccccc1C2=O
outcome [1]: inactive
outcome [2]: inactive

c1cc(-c2ccncc2)ccn1
outcome [1]: inactive
outcome [2]: inactive

Oc1ccc2c(c1)OC[C@@H](N1CCC(O)(c3ccc(F)cc3)CC1)[C@H]2O
outcome [1]: inactive
outcome [2]: inactive

O=C(OCCCCCOC(=O)c1ccccc1)c1ccccc1
outcome [1]: inactive
outcome [2]: inactive

CC(C)(C)c1cc(O)c(C(C)(C)C)cc1O
AC50 [2]: 40.5 µM (active)

Cc1c(C(=O)O)c(O)cc2c1C(=O)c1c(O)c([C@@H]3O[C@H](CO)[C@@H](O)[C@H](O)[C@H]3O)c(O)c(O)c1C2=O
outcome [1]: inactive
outcome [2]: inactive

Cc1cc(NC(=O)C(=O)O)cc(C)c1Oc1ccc(O)c2c1CCC2
outcome [1]: inactive
AC50 [2]: 0.216 µM (active)
outcome [3]: inactive
outcome [4]: inactive
outcome [5]: inactive
outcome [6]: inactive

C=CCOC(=O)c1ccccc1C(=O)OCC=C
outcome [1]: inactive
AC50 [2]: 37.4 µM (active)

CC1(C)CC(N=C=O)CC(C)(CN=C=O)C1 (stereo not given)
AC50 [1]: 22.3 µM (active)
outcome [2]: inactive

CCOc1ccc2c(c1)C(C)=CC(C)(C)N2
outcome [1]: inactive
outcome [2]: inactive
AC50 [7]: 130 µM (active)

Oc1ccc2ccccc2c1N=Nc1ccccc1
outcome [1]: inactive
AC50 [2]: 0.0559 µM (active)
outcome [3]: inactive
outcome [4]: inactive
outcome [5]: inactive

CC=Cc1ccc(O)c(OC)c1
outcome [1]: inactive
outcome [2]: inactive

Cc1nc(C)nc(N2C[C@@H](C)N(c3ccnc([C@@H](C)O)n3)[C@@H](C)C2)n1
outcome [1]: inactive
outcome [2]: inactive

NCC1(Cc2noc(=O)[nH]2)CCCCC1
outcome [2]: inactive

COC(=O)c1ccc(O)cc1
outcome [1]: inactive
outcome [2]: inactive
outcome [3]: inactive
outcome [4]: inactive
outcome [5]: inactive
AC50 [6]: 13.7 µM (active)
AC50 [8]: 18.1 µM (active)
AC50 [9]: 17.4 µM (active)

Cc1cccc(Nc2cc(Cl)nc(SCC(=O)O)n2)c1C
outcome [1]: inactive
outcome [2]: inactive

CCCCCCCCCCCC(=O)OC
outcome [2]: inactive

COc1ccc(S(=O)(=O)N2C(=O)[C@@](c3ccccc3OC)(N3C[C@H](O)C[C@H]3C(=O)N(C)C)c3cc(Cl)ccc32)c(OC)c1
AC50 [1]: 3.43 µM (active)
outcome [2]: inactive

COc1ccc2c(c1)c(CC(=O)O)c(C)n2C(=O)c1ccc(Cl)cc1
outcome [1]: inactive

Cc1oc(-c2ccccc2)nc1CCOc1cccc2c1ccn2CCC(=O)O
outcome [1]: inactive
outcome [2]: inactive

NC(=O)Cn1c(=O)cc(CCN2CCN(c3nccc4sccc34)CC2)c2ccc(F)cc21
outcome [1]: inactive
outcome [2]: inactive

Nc1ccccc1N
outcome [1]: inactive
outcome [2]: inactive

COc1ccc(C)cc1N
outcome [1]: inactive
outcome [2]: inactive

Cc1nc(-c2ccc3c(c2)CCN(CCC2CCC(NC(=O)/C=C/c4ccc(F)cc4)CC2)CC3)no1 (stereo not given)
outcome [1]: inactive
outcome [2]: inactive

CCCCCCCCCCC
outcome [2]: inactive

COc1cc(C=O)ccc1O
AC50 [2]: 69.8 µM (active)

Clc1cc(Cl)c(Cl)cc1Cl
outcome [2]: inactive

Nc1nc(N)c2nc(CNc3ccc(C(=O)N[C@@H](CCC(=O)O)C(=O)O)cc3)cnc2n1
outcome [2]: inactive

C[Si]1(C)O[Si](C)(C)O[Si](C)(C)O[Si](C)(C)O1
outcome [2]: inactive

CCCCCCCCCCCCCCCC
outcome [2]: inactive

Nc1ccc(S(=O)(=O)c2ccc(N)cc2)cc1
outcome [2]: inactive

NS(=O)(=O)c1cc2c(cc1Cl)NCNS2(=O)=O
outcome [2]: inactive

Cc1cccc([N+](=O)[O-])c1C
outcome [2]: inactive

CN[C@H]1CC[C@@H](c2ccc(Cl)c(Cl)c2)c2ccc(S(N)(=O)=O)cc21
outcome [2]: inactive

CNC(=O)[C@H]1O[C@@H](n2cnc3c(NCc4cc(Cl)ccc4OCc4cc(C)no4)ncnc32)[C@H](O)[C@@H]1N
outcome [2]: inactive

Cc1ccccc1Cl
outcome [2]: inactive

CC(=O)C(C)=CC1C(C)=CCCC1(C)C (stereo not given)
outcome [2]: inactive

CCOC(=O)CCC(=O)OCC
outcome [2]: inactive

O=c1[nH]cc(F)c(=O)[nH]1
outcome [2]: inactive

O=C(O)Cc1ccccc1Nc1c(Cl)cccc1Cl
AC50 [2]: 35 µM (active)

CCCCOC(=O)CCCCCCCCC(=O)OCCCC
outcome [2]: inactive

COCCOC[C@H](CC1(C(=O)NC2CCC(C(=O)O)CC2)CCCC1)C(=O)Oc1ccc2c(c1)CCC2 (stereo not given in full)
outcome [2]: inactive

CC1=C(/C=C/C(C)=C/C=C/C(C)=C/CO)C(C)(C)CCC1
outcome [2]: inactive

CCCCCCCCCCCCCO
outcome [2]: inactive
